Screen size: about 300,000 compounds; about 37,000 (12%) were called active. The entries come from a sample that favours actives as a whole. Values without a mark were called inactive. Cut-off read from the data, not from the text of the source: active = max response mostly above about 13% (no sharp cut-off); inactive = mostly below about 14%.

This assay in a line: Cycloheximide Counterscreen for Small Molecule Inhibitors of Shiga Toxin. Note: read at 38.3 µM for the half of the compounds with a filed dose; 0% is about no effect. The conditions noted are these: cell reporter, cycloheximide protein synthesis inhibition counterscreen; stronger effect = higher value. (Counterscreens check selectivity or assay interference.)
For `Cc1cccc(C(=O)Nc2ccc(C(=O)/C=C/c3cccs3)cc2)c1`, the max response is 76% (active). For `CCOc1ccc(S(=O)(=O)NCCSc2ccccc2)cc1`, the max response is -2.61%. Next, `O=C(Nc1ccc2c(c1)OCCO2)c1cnccn1`: 33%; `COc1cccc(/C=C2\C=C(c3ccc(C)cc3)OC2=O)c1OC(C)=O`: 1.6%; `COc1ccc(Cl)cc1-n1c(=S)sc2c(=O)n(-c3ccc(F)cc3)c(SCC(=O)O)nc21`: 0.929%.

With `O=C(COC(=O)c1c2c(nc3ccccc13)CCCC2)c1ccc(Br)s1`, the max response was 25% (active). On to `O=C(Nc1ccccc1-c1ccccc1)c1ccccc1[N+](=O)[O-]`, for which the max response was -3.24%. Regarding `CC1=C(C(=O)Nc2ccccc2)C(c2cccs2)C(C#N)=C(SCC#N)N1` (stereo not given), the max response was -2.44%. Regarding `Cc1cc(C)c2nc(NC(=O)c3ccc4c(c3)OCO4)sc2c1`, the max response is -3.86%. For `CC(C)CCn1c(=O)c2c(nc3n2CCCN3Cc2ccccc2)n(C)c1=O`, the max response was -1.82%. For `O=C(Nc1ccnn1C1CCN(C/C=C/c2ccc(F)cc2)CC1)C1CCCC1`, the max response is -1.88%.

Turning to `CCOc1ccc(N/C=C/C(=O)c2ccccc2)cc1`, the max response was 38.2% (active). In the case of `COc1ccc(CCNC(=O)c2ccc(CS(=O)(=O)c3ccc(Br)cc3)o2)cc1OC`, the max response is 10.1%. With `CC(C)c1ccc(S(=O)(=O)N2CCC3(CC2)OCCO3)cc1` the figure was -1.14%; with `O=C(CCN1C(=O)[C@@H]2Cc3ccccc3CN2C1=O)NCc1ccccc1`, -3.78%.

As to `CCN(CC)CCn1c(/N=C/c2cc(Br)ccc2O)nc2ccccc21`, the max response is 8.52%.

On to `COC(=O)CCC(=O)N1CCCC(CO)(Cc2ccccc2)C1` (stereo not given), for which the max response is 32.1% (active). As for `COc1cc(OC)cc(-c2nc(=S)n3ccsc3n2)c1`, the max response was -1.36%.

Consider `O=C(CN1C(=O)c2cccnc2Oc2ccc(Cl)cc21)NCCc1ccccc1`, for which the max response was 18.6%. In the case of `CCN(CC(=O)NCCCN1CCOCC1)S(=O)(=O)c1cc(Cl)ccc1Cl`, the max response is 5.99%. For `CCCC(=O)N1c2ccc(-c3csc(N)n3)cc2CC1C` (stereo not given), the max response is 82.4% (active). With `c1ccc(CSc2nnc(-c3ccco3)n2Cc2ccccc2)cc1` the figure was 27.8% (active); with `CN1CCN(CCNC(=O)Nc2ccccc2[N+](=O)[O-])CC1`, -3.83%. Take `CC1=C/C(=N\S(=O)(=O)c2ccccc2)C(C(C)C)=CC1=O`: the max response was -2.83%. As to `COc1cc(OC)nc(NC(=O)CCl)n1`, the max response is -2.63%.

For `CC(=O)NC1C(Oc2ccc(C)cc2)OC2COC(c3ccco3)OC2C1O` (stereo not given), the max response is -5.51%. As to `CCOC(=O)c1ccc(N/C(=N/S(=O)(=O)c2ccccc2)c2ccccc2)cc1`, the max response was 10.2%. On to `Cc1nn(C)cc1S(=O)(=O)N1CCN(c2ccc(F)cc2)CC1`, for which the max response is 11.1%. With `O=C(NCCCn1ccnc1)c1cc(Br)c(Br)s1` the figure was -0.73%; with `COc1ccc(CNC(=O)C2CCN(S(=O)(=O)c3ccc(SC)cc3)CC2)cc1`, 10.4%. As for `CC1=NN(C(N)=S)C(=O)C1N=Nc1cc(Cl)ccc1Cl` (stereo not given), the max response is 4.61%.

Regarding `CS(=O)(=O)c1ccc2nc(NC(=O)C3CCCCC3)sc2c1`, the max response is 9.31%. For the compound `CCn1cc(CN2CCN(CC(C)(C)C)C(CCO)C2)c2ccccc21` (stereo not given), the max response was -2.82%. On to `COc1cnc(SCc2ccc(Cl)c(Cl)c2)nc1Cl`, for which the max response was 2.3%.

With `Cc1ccc(C)c(C(=O)N2CCC(n3nccc3NC(=O)C3CC3)CC2)c1`, the max response was -2.23%. In the case of `N#Cc1ccccc1NC(=O)c1ccc2c(c1)OCO2`, the max response was 24.8% (active). Turning to `O=C(N/N=C/c1ccc(Cl)c(Cl)c1)c1ccc2nc[nH]c2c1`, the max response was 16.3% (active). With `CCCCNC(=O)c1ccccc1NC(=O)C1=C(C)OCCS1` the figure was 1.86%; with `O=C(N/N=C/c1c[nH]c2ccccc12)c1cc2ccccc2o1`, 22.4% (active). Next, `OCCN1CCN(C(=S)c2ccc(-c3ccccc3)cc2)CC1`: -2.28%; `CCOc1ccc(CC(=O)Nc2ccc(S(=O)(=O)Nc3cc(C)on3)cc2)cc1OCC`: -4.07%; `Cc1nc(N2CCN(c3ccccn3)CC2)c2c(C)c(C(=O)Nc3ccc(F)c(Cl)c3)sc2n1`: -3.16%. With `COc1ccc(/C=C/C2=CC(C)(C)NC(=S)N2)c(OC)c1` the figure was 5.95%; with `CC(C)CCNC(=O)c1ccc2c(Cl)c3c(nc2c1)CCC3`, 48.4% (active). Consider `O=C(OCCN1C(=O)c2ccccc2C1=O)Oc1ccccc1`, for which the max response is -5.45%. `Cc1ccc(Cn2cc(C(=O)NN)c(=O)c3ccc(F)cc32)cc1`: the max response is -3.85%. Consider `COc1cc(CN2CCCC(C(=O)c3ccc(SC)cc3)C2)cc(Cl)c1O` (stereo not given), for which the max response is 4.43%. In the case of `C=CCNC(=O)/C=C/c1ccc(C(C)C)cc1`, the max response is 57.7% (active).

Take `Cc1cc(Cl)ccc1OCCCC(=O)Nc1cccc(-n2cnnn2)c1`: the max response was 1.51%. Turning to `Cc1cc2cc3c(cc2nc1SCC(=O)Nc1c(C)cccc1C)CCC3`, the max response is 0.976%.

`O=C(Oc1ccc(C(=S)N2CCOCC2)cc1)c1ccc(F)cc1`: the max response was -3.82%.

For `O=C(Nc1nsc(-c2ccccc2)n1)c1ccncc1`, the max response was 15.5% (active). Turning to `CCOC(=O)C1=C(C)OC(N)=C(C#N)C1c1cncc(-c2ccc(F)cc2)c1` (stereo not given), the max response is -4.52%. Consider `Cc1cc2ncn(CCCCOc3ccccc3)c2cc1C`, for which the max response is -2.02%.

Take `O=C(Nc1ccc(-c2cscn2)cc1)C1CCCN(Cc2ccc(CO)o2)C1` (stereo not given): the max response is 10.2%. With `COc1cc(Cl)ccc1OCc1cc(C(=O)N(C)CCc2c(C)n[nH]c2C)no1` the figure was 32.5%; with `N#C/C=C1\Sc2ccccc2C(=O)N1CC(=O)N1CCN(S(=O)(=O)c2ccccc2)CC1`, 27.7% (active); with `Cc1ccc(CNC(=O)Cn2cnc(S(=O)(=O)N3CCCCC3)c2)o1`, 6.21%. `Cc1ccc(/C=N/NC(=O)C2=NNC(c3ccccc3)(c3ccccc3)C2)c(O)c1`: the max response is 9.49%. Regarding `CCN(CC)C(=O)CSc1nnc(-c2cnccn2)n1-c1ccc(C)cc1`, the max response was 0.416%. `COc1ccc(C2=NOC3(CC(=O)N(c4ccc(C)cc4)C3=O)C2)cc1` (stereo not given): the max response was 14.2%. Next, `Cc1nc2sccn2c(=O)c1S(=O)(=O)NCCc1ccccc1`: -3.53%. For the compound `COc1ccc(NC(=O)c2cccc(Cl)c2)c[n+]1[O-]`, the max response is -3.34%. Consider `Cc1ccc(OCC(=O)NC(C)c2ccccc2)cc1C` (stereo not given), for which the max response was -1.54%. As to `CNC(=O)c1sc(NCc2ccccc2OC)nc1C`, the max response is -3.72%. With `CSc1ncccc1C(=O)OCc1ccc(Br)cc1` the figure was 36.2% (active); with `COc1cccc(NC(=O)CN(C)C(C)C(=O)Nc2ccc(C#N)cc2)c1` (stereo not given), 11.8%. As for `Cc1nonc1C1CCCN1Cc1nc(-c2ccc(F)cc2F)oc1C` (stereo not given), the max response was 6.22%. With `O=C(Cc1nc2ccccc2[nH]c1=O)c1ccc(Cl)cc1`, the max response was 49.5% (active).

On to `CC(CC(=O)Nc1ccc(F)cc1F)S(=O)(=O)c1ccc2c(c1)NC(=O)CO2` (stereo not given), for which the max response is 2.18%.

For the compound `COc1ccc(NC(=O)CNC(=O)Cn2ccc3ccccc3c2=O)c(OC)c1`, the max response is -1.76%. As for `Cn1c(=O)[nH]c(=O)c2c1nc(N1CCN(C(c3ccccc3)c3ccccc3)CC1)n2CCO`, the max response is -4.67%. Turning to `COc1ccccc1NC(=O)/C=C/C(N)=O`, the max response was 9.83%. Consider `O=C(N/N=C\c1ccc(-c2ccc(Cl)c(Cl)c2)o1)C(=O)N1CCCC1`, for which the max response was -1.36%. As to `COc1ccc(C2NC(=O)N(C)C(C)=C2[N+](=O)[O-])cc1` (stereo not given), the max response is -2.28%. Next, `CCOc1ccc(N2C(=O)CC(N(CCc3ccc(OC)c(OC)c3)C(=S)Nc3ccccc3)C2=O)cc1` (stereo not given): 8.04%; `CCOC(=O)C1CCN(C(=O)Cn2nc(C)c3c(C)n(-c4ccccc4)nc3c2=O)CC1`: -0.326%.

For the compound `CC(C)Oc1ccc(/C=C(\NC(=O)/C=C/c2ccco2)C(=O)NCCc2nc3ccccc3[nH]2)cc1`, the max response was 5.81%.

As for `O=C(/C=C/c1ccco1)Nc1ccc(Oc2ccccc2)cc1`, the max response is 37.9% (active). Turning to `CCOC(=O)Cc1csc(NC(=O)CSc2nc(C)cc(=O)[nH]2)n1`, the max response was -1.4%. With `COc1cccc(C2Nc3cccc4cccc(c34)N2)c1` the figure was 1.12%; with `O=C(O)C1=NN(c2c(F)c(F)cc(F)c2F)C(=O)CC1`, -4.21%; with `Cc1cnc(NC(=O)CSc2nnc(-c3ccccc3)n2Cc2ccccc2)s1`, -3.18%. In the case of `O=C(NCc1ccccc1)C(=O)NCC1OCCN1S(=O)(=O)c1ccc(Br)cc1` (stereo not given), the max response was 9.31%. With `FC(F)(F)c1cccc(NC(=S)Nc2cccc(Cl)c2)c1`, the max response was -2.33%. Regarding `CCC(=O)N1CCCc2ccccc21`, the max response is -1.65%. For `O=c1oc2ccccc2c(CNc2ccccc2)c1[N+](=O)[O-]`, the max response is -2.06%. With `Cc1ccc(-c2nnc(SCC(=O)N/N=C/c3cccs3)n2-c2ccc(C)cc2)cc1`, the max response is -2.1%. In the case of `COC(=O)c1sccc1NC(=O)c1cc(OC)c(OC)c(OC)c1`, the max response is 1.99%. For `CCOC(=O)c1c(S(=O)(=O)Nc2cccc(Cl)c2)c(C)n(C)c1C`, the max response is 5.3%.

As to `Cc1nc(-c2ccccc2)cn2c1nc1ccccc12`, the max response is 12.4%.

With `COC(=O)c1ccc(COc2cc([N+](=O)[O-])cc3cccnc23)cc1`, the max response is 0.536%. Next, `CCOc1ccc(C(O)Cc2nc3ccccc3n2C)cc1` (stereo not given): 22.1% (active); `CCC1CCCCN1C(=O)CSc1nc(C)cc(C)n1` (stereo not given): 0.953%; `O=C(N/N=C/c1ccco1)c1ccc(C(=O)N/N=C/c2ccco2)o1`: 11.6%.

These data come from PubChem BioAssay AID2314 (National Center for Advancing Translational Sciences (NCATS), 2010).
